# Assay results published in PubChem BioAssay.
# Active and inactive are the calls of the source.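 The calls were made as follows, unless noted: active = inhibition above 20% together with a positive visual image hit; inconclusive = visual image hit but inhibition not above 20%; inactive = no visual image hit.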
# Assay: inhibitors of TNFa-induced NFkB p65 translocation, primary screen, imaging, HUVEC, MLSMR starter and 10KST1 sets (AID 438);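 also: compound added about 3h40 before a 20 min TNFalpha stimulation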;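 as to inhibition: signal is the nuclear over cytoplasmic p65 intensity ratio per well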
# Settings: HUVEC TNFa-induced p65 nuclear translocation; cell count: measured here: nuclei count (cytotoxicity indicator), at 2.08 µM; inhibition: at 2 µM, stronger effect = higher value, 0% TNFa-plus-vehicle, 100% no-TNFa wells
Compound,inhibition,cell count
COc1ccc(CNc2ccc(C(=O)O)cc2)cc1,-28.3% (inactive),511
COc1ccc(-c2cc(O)cc(O)c2)cc1,-10.3% (inactive),397
CCCC(=O)Nc1ccccc1-c1nnn(CC(=O)Nc2ccc(OCC)cc2)n1,3% (inactive),369
CCOC(=O)c1c(-c2ccc(C)o2)csc1NC(=O)COC(=O)c1cccs1,-7.8% (inactive),478
O=C(Nc1cccc(Cl)c1)N1CCN(Cc2ccccc2)CC1,1.3% (inactive),652
C/C=C/COC(=O)c1[nH]c2c(c1C)C(=O)CC(c1ccco1)C2 (stereo not given),13.8% (inactive),582
CC(=O)NC(CCS(C)(=O)=O)C(=O)Nc1cccc(C)c1C (stereo not given),4.3% (inactive),576
CCOC(=O)c1cn(CC)c2cc(N3CCOCC3)c(F)cc2c1=O,-5.5% (inactive),249
CCCCC(=O)NCCc1ccc(S(N)(=O)=O)cc1,10.7% (inactive),555
CCOc1ccc(-c2c(C#N)c(N)nc3c2c(=O)n(C)c(=O)n3C)cc1OC,-1.1% (inactive),702
COc1ccc(NC(=O)c2cc(C)on2)cc1OC,3.7% (inactive),377
COc1ccc(CCNS(=O)(=O)c2ccc3oc(C(=O)O)c(C)c3c2)cc1OC,-11.4% (inactive),612
O=C(Nc1cccnc1)c1ccc2c(c1)C(=O)N(Cc1cccnc1)C2=O,1.4% (inactive),386
CCCc1nnc2n1N=C(c1ccc(OC)c(OC)c1)CS2,-12.4% (inactive),321
CC(C)(C)NC(=O)CN(C(=O)CS(=O)CC(=O)Nc1ccc(F)cc1)c1ccc(Cl)cc1 (stereo not given),-4.2% (inactive),879
O=C(Nc1nnc(CCN2CCCCC2)s1)C1CCCCC1,-11.2% (inactive),455
CCCCS(=O)(=O)NC1=NCN(CCOC(=O)c2ccccc2)CN1,0.8% (inactive),305
CCCCc1n[nH]c2c1C(=O)CC(C)(C)C2,-28.4% (inactive),712
COc1ccc(OCCSc2nc3ccccc3n2CC(=O)O)cc1,-9.2% (inactive),321
COc1ccc(OC)c(NC(=O)CSc2nnc(Cc3cccn3C)n2-c2ccc(F)cc2)c1,-3.4% (inactive),671

Compound,inhibition,cell count
COc1ccc(N2CCN(C(=O)C(C)(C)Oc3ccc(Cl)cc3)CC2)cc1,5.8% (inactive),651
O=C(Nc1ccncc1)C1c2ccccc2Oc2ccccc21,2.8% (inactive),722
COCCN(CC(=O)NCc1ccccc1)C(=O)CCC(=O)Nc1ccccn1,-4.4% (inactive),663
COc1cc2c(cc1OC)C(c1ccc(C)o1)CC(=O)N2 (stereo not given),0% (inactive),748
Cc1cc(O)c(-c2cc(C(=O)Nc3ccc(S(=O)(=O)N4CCOCC4)cc3)[nH]n2)cc1C,5.8% (inactive),499
O=C(CSc1oc(-c2ccco2)nc1S(=O)(=O)c1ccccc1)NCC1CCCO1 (stereo not given),-13.9% (inactive),497
NCCN1CCN(CCN)CC1,-10% (inactive),728
NC(=O)CSc1nnc(-c2cc3ccccc3o2)n1Cc1ccccc1,6.3% (inactive),426
Cc1ccc(-n2nc(C)c3cc(C(=O)O)sc32)cc1,6.3% (inactive),369
CC1CCN(C(=O)CSCC(=O)Nc2nc(-c3cccs3)cs2)CC1,-3.4% (inactive),734
COc1ccc(C2=NO[C@@H]3C(=O)N(c4cccc(C)c4C)C(=O)[C@H]23)cc1OC,-12.3% (inactive),599
CCOc1ccccc1NC(=O)CC1Nc2cc(C)c(C)cc2NC1=O (stereo not given),1.8% (inactive),374
CC1=C(C(=O)OCc2ccccc2)C(c2ccc(C)o2)C2=C(CCCC2=O)N1 (stereo not given),1.9% (inactive),745
Cc1c(C)n(C)c2ccc(C(=O)NCc3cccs3)cc12,-9.2% (inactive),461
NC(=O)c1c(NC(=O)CN2CCCC2)sc2c1CCCC2,3% (inactive),577
CCOC(=O)c1sc(NC(=O)CSc2nnc3c4ccccc4n(CC)c3n2)nc1C,1.6% (inactive),478
CCS(=O)(=O)N1CCCC(C(=O)NCCc2ccc(OC)c(OC)c2)C1 (stereo not given),-12.8% (inactive),709
CC(=O)n1cc(-c2ccncc2)c2ccccc21,-5% (inactive),474
CN(C1CCCCC1)S(=O)(=O)c1ccc(NC(=O)c2ccco2)cc1,2.8% (inactive),301
COc1cccc(CN2CCN(C(=O)CC(C)C)CC2)c1,2.2% (inactive),448

# Assay: inhibitors of mutant huntingtin aggregation, primary screen, imaging, exon1htt(103Q)mCFP cells, high-content imaging (AID 483;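 active = visual image review flags a hit and inhibition of aggregation exceeds 20%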;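 also: compound exposure lasted 3 days before fixation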;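 as to nuclei count: percent of the per-plate median nuclei count of sample wells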)
# Settings: exon1htt(103Q)mCFP cell line, aggregate imaging, at 2 µM; inhibition of aggregation: stronger effect = higher value; nuclei count: measured here: cell count, toxicity
Compound,nuclei count,inhibition of aggregation
COc1ccc(CNc2ccc(C(=O)O)cc2)cc1,116%,-17.2% (inactive)
COc1ccc(-c2cc(O)cc(O)c2)cc1,103%,-11% (inactive)
CCCC(=O)Nc1ccccc1-c1nnn(CC(=O)Nc2ccc(OCC)cc2)n1,97.4%,-6.8% (inactive)
CCOC(=O)c1c(-c2ccc(C)o2)csc1NC(=O)COC(=O)c1cccs1,66.4%,10% (inactive)
O=C(Nc1cccc(Cl)c1)N1CCN(Cc2ccccc2)CC1,99.5%,-6.8% (inactive)
C/C=C/COC(=O)c1[nH]c2c(c1C)C(=O)CC(c1ccco1)C2 (stereo not given),3.3%,4.4% (inactive)
CC(=O)NC(CCS(C)(=O)=O)C(=O)Nc1cccc(C)c1C (stereo not given),110%,0.4% (inactive)
CCOC(=O)c1cn(CC)c2cc(N3CCOCC3)c(F)cc2c1=O,72.9%,4.6% (inactive)
CCCCC(=O)NCCc1ccc(S(N)(=O)=O)cc1,101%,1.1% (inactive)
CCOc1ccc(-c2c(C#N)c(N)nc3c2c(=O)n(C)c(=O)n3C)cc1OC,108%,7.8% (inactive)
COc1ccc(NC(=O)c2cc(C)on2)cc1OC,111%,-26.4% (inactive)
COc1ccc(CCNS(=O)(=O)c2ccc3oc(C(=O)O)c(C)c3c2)cc1OC,107%,3.9% (inactive)
O=C(Nc1cccnc1)c1ccc2c(c1)C(=O)N(Cc1cccnc1)C2=O,105%,9% (inactive)
CCCc1nnc2n1N=C(c1ccc(OC)c(OC)c1)CS2,83.3%,-0.1% (inactive)
CC(C)(C)NC(=O)CN(C(=O)CS(=O)CC(=O)Nc1ccc(F)cc1)c1ccc(Cl)cc1 (stereo not given),66.8%,3.2% (inactive)
O=C(Nc1nnc(CCN2CCCCC2)s1)C1CCCCC1,113%,7% (inactive)
CCCCS(=O)(=O)NC1=NCN(CCOC(=O)c2ccccc2)CN1,116%,5.7% (inactive)
CCCCc1n[nH]c2c1C(=O)CC(C)(C)C2,113%,3.8% (inactive)
COc1ccc(OCCSc2nc3ccccc3n2CC(=O)O)cc1,108%,-1.3% (inactive)
COc1ccc(OC)c(NC(=O)CSc2nnc(Cc3cccn3C)n2-c2ccc(F)cc2)c1,86.6%,14.8% (inactive)

Compound,nuclei count,inhibition of aggregation
COc1ccc(N2CCN(C(=O)C(C)(C)Oc3ccc(Cl)cc3)CC2)cc1,96.2%,4.4% (inactive)
O=C(Nc1ccncc1)C1c2ccccc2Oc2ccccc21,90.9%,1.3% (inactive)
COCCN(CC(=O)NCc1ccccc1)C(=O)CCC(=O)Nc1ccccn1,86%,6.3% (inactive)
COc1cc2c(cc1OC)C(c1ccc(C)o1)CC(=O)N2 (stereo not given),112%,-33.4% (inactive)
Cc1cc(O)c(-c2cc(C(=O)Nc3ccc(S(=O)(=O)N4CCOCC4)cc3)[nH]n2)cc1C,100%,-6.9% (inactive)
O=C(CSc1oc(-c2ccco2)nc1S(=O)(=O)c1ccccc1)NCC1CCCO1 (stereo not given),98.6%,7.5% (inactive)
NCCN1CCN(CCN)CC1,116%,-4.6% (inactive)
NC(=O)CSc1nnc(-c2cc3ccccc3o2)n1Cc1ccccc1,101%,-2.8% (inactive)
Cc1ccc(-n2nc(C)c3cc(C(=O)O)sc32)cc1,90.3%,11.1% (inactive)
CC1CCN(C(=O)CSCC(=O)Nc2nc(-c3cccs3)cs2)CC1,94.3%,17.8% (inactive)
COc1ccc(C2=NO[C@@H]3C(=O)N(c4cccc(C)c4C)C(=O)[C@H]23)cc1OC,91.7%,10% (inactive)
CCOc1ccccc1NC(=O)CC1Nc2cc(C)c(C)cc2NC1=O (stereo not given),94.4%,23.2% (inactive)
CC1=C(C(=O)OCc2ccccc2)C(c2ccc(C)o2)C2=C(CCCC2=O)N1 (stereo not given),101%,14.6% (inactive)
Cc1c(C)n(C)c2ccc(C(=O)NCc3cccs3)cc12,83.8%,19.4% (inactive)
NC(=O)c1c(NC(=O)CN2CCCC2)sc2c1CCCC2,65.3%,5.3% (inactive)
CCOC(=O)c1sc(NC(=O)CSc2nnc3c4ccccc4n(CC)c3n2)nc1C,106%,6.7% (inactive)
CCS(=O)(=O)N1CCCC(C(=O)NCCc2ccc(OC)c(OC)c2)C1 (stereo not given),111%,-9.5% (inactive)
CC(=O)n1cc(-c2ccncc2)c2ccccc21,69.3%,22.9% (inactive)
CN(C1CCCCC1)S(=O)(=O)c1ccc(NC(=O)c2ccco2)cc1,106%,-6.6% (inactive)
COc1cccc(CN2CCN(C(=O)CC(C)C)CC2)c1,118%,-3.8% (inactive)
